The nature of experiment [1]: qHTS assay to identify small molecule antagonists of the estrogen related receptor (ERR) signaling pathway from Tox21 library - cell viability counter screen (AID 1224834). Further: nearly all actives have a fitted effect of over 30% in size. Further: potency means the concentration at half of the fitted maximal effect. An outline of the steps:
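ERR cells, 2,000/well; 6 h settle at 37 C/5% CO2; pin-tool compound transfer in DMSO; 17.5 h at 37 C; CellTiter-Fluor, 30 min; fluorescence intensity.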
On the technique in general: In qHTS, concentration-response curves come from the screen itself.

For experiment [2], the target named is Luciferin 4-monooxygenase (Photinus pyralis) (UniProt P08659). Description: qHTS assay to identify small molecule inhibitors of firefly luciferase (AID 1224835). Further: nearly all actives have a fitted effect of over 25% in size. Further: potency means the concentration at half of the fitted maximal effect. An outline of the steps:
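Quantitative HTS format; KM concentrations of both substrates. Purified P. pyralis FLuc activity quantified from luminescence images.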

The nature of experiment [3]: qHTS assay to identify small molecule agonists of the constitutive androstane receptor (CAR) signaling pathway - cell viability counter screen (AID 1224836). Further: nearly all actives have a fitted effect of over 45% in size. An outline of the steps: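 Compound titrations (15 concentrations) went onto HepG2-CYP2B6-hCAR cells 4 h after seeding, alongside PK11195 at a final 0.75 uM; a 23 h, 37 C/5% CO2 incubation preceded CellTiter-Fluor viability measurement.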

Experiment [4] can be described thus: qHTS assay to identify small molecule antagonists of the constitutive androstane receptor (CAR) signaling pathway - cell viability counter screen (AID 1224837). Further: nearly all actives have a fitted effect of over 45% in size. An outline of the steps:
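Viability was measured with CellTiter-Fluor in a HepG2 line carrying stably transfected hCAR and a CYP2B6-2.2kb construct. Cells were exposed for 23 hr at 37 C to 15 compound concentrations with 50 nM CITCO as agonist.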

For experiment [5], the target named is Nuclear receptor subfamily 1 group I member 3 (Homo sapiens) (UniProt Q14994). The experiment can be described thus: qHTS assay to identify small molecule agonists of the constitutive androstane receptor (CAR) signaling pathway (AID 1224839). Further: nearly all actives have a fitted effect of over 15% in size. Further: potency means the concentration at half of the fitted maximal effect. An outline of the steps:
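In this screen, CAR-driven CYP2B6 promoter activity is measured by luminescence in HepG2-CYP2B6-hCAR cells after 24 h with test compounds and 0.75 uM PK11195 (final concentration).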

Experiment [6] can be described thus: qHTS assay to identify small molecule antagonists of the estrogen related receptor signaling pathway with the pleiotropic PPARgamma coactivator (PGC) from Tox21 10K library - cell viability counter screen (AID 1224840; active means well fitted cell-killing curve with a large enough effect in the repeat runs, not every such curve was filed as active; further: nearly all actives have a fitted effect of over 40% in size; further: potency means the concentration at half of the fitted maximal effect). An outline of the steps: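 Multiplexed viability counter screen in the PGC/ERR cell line: cells treated with DMSO-dissolved compounds for 17.5 hours at 37 C, then viability measured as CellTiter-Fluor fluorescence.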

The target of experiment [7] is Thyrotropin receptor (Homo sapiens) (UniProt P16473). The experiment can be described thus: qHTS assay to identify small molecule agonists of the thyroid stimulating hormone receptor (TSHR) signaling pathway (AID 1224843; calls by dose curve; further: nearly all actives have a fitted effect of over 45% in size). An outline of the steps:
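Using 15 concentrations per compound in triplicate, cAMP production was monitored in TSHR-HEK293 cells after 30 min compound incubation at RT; HTRF reagents followed, with fluorescence intensity recorded after 1 h.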

Experiment [8] in a line: qHTS assay to identify small molecule agonists of the hypoxia (HIF-1) signaling pathway - cell viability counter screen (AID 1224844; calls by dose curve; further: nearly all actives have a fitted effect of over 50% in size; further: potency means the concentration at half of the fitted maximal effect). An outline of the steps: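 Cytotoxicity was measured in parallel with the HRE-driven beta-lactamase readout: after 17 hrs of compound exposure at 37C, HRE-bla ME-180 cells received CellTiter-Glo and luminescence was recorded 30 min later.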

The nature of experiment [9]: qHTS assay to identify small molecule agonists of H2AX (AID 1224845; active means well fitted activation curve with a large enough effect in the signal ratio in the repeat runs, not every such curve was filed as active; the % refers to the signal ratio). An outline of the steps: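 Wild-type CHO-K1 cells plated overnight, then exposed 3 hr at 37C to compounds at 15 concentrations (0.76% DMSO). Lysed, then HTRF anti-pH2AX(S139)-cryptate/anti-H2AX-d2 detection after 24 hr at room temperature; emissions 665 and 620 nm.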
Experiment [10] can be described thus: qHTS assay to identify small molecule agonists of the hypoxia (HIF-1) signaling pathway (AID 1224846; active means well fitted activation curve with a large enough effect in the signal ratio in the repeat runs, not every such curve was filed as active; the % refers to the signal ratio). An outline of the steps:
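Compounds from the Tox21 10K library, dissolved in DMSO, are tested for induction of a hypoxia response element–controlled beta-lactamase reporter in ME-180 cells. Exposure lasts 17 hrs at 37C after a 5 hr settling period, followed by CCF4-AM FRET substrate.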

A short description of experiment [11]: qHTS RealTime-Glo MT Cell Viability Assay in HepG2 cells - 24 hour (AID 1224867). Further: nearly all actives have a fitted effect of over 50% in size. An outline of the steps: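 Luminescence read-out: viable HepG2 cells reduce a prosubstrate to a NanoLuc substrate, giving a signal proportional to live cell number. Reads taken at 0, 8, 16, 24, 32 and 40 h of compound exposure at 37 C.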
Experiment [12] can be described thus: A CellTox Green Cytotoxicity Assay to monitor cytotoxicity in HEK293 cells - 0 hour (AID 1224869). Further: nearly all actives have a fitted effect of over 50% in size. An outline of the steps:
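Cells (HEK293, 600/well) and dye reagent are dispensed together. After 5 h at 37 C, 23 nL compound is pinned in. Plates stay at 37 C for 40 h with fluorescence read at 0h, 8h, 16h, 24h, 32h and 40h.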

Experiment [13] in a line: qHTS assay to identify small molecule antagonists of the estrogen related receptor signaling pathway with the pleiotropic PPARgamma coactivator (PGC) from Tox21 10K library (AID 1224841; call rule not given here; further: actives are mostly falling curves and most rising ones were filed inactive; nearly all actives have a fitted effect of over 50% in size; further: potency means the concentration at half of the fitted maximal effect). An outline of the steps: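 Steps: plate 2,000 PGC/ERR cells per well; incubate 6 h at 37 C with 5% CO2; transfer compounds from DMSO stocks by pin tool; incubate 18 h at 37 C; add One-Glo; measure luminescence 30 min later.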

Experiment [14] is described as follows: qHTS assay to identify small molecule agonists of the estrogen related receptor signaling pathway with the pleiotropic PPARgamma coactivator (PGC) from Tox21 10K library (AID 1224842). Further: nearly all actives have a fitted effect of over 15% in size. An outline of the steps: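 PGC/ERR reporter cells (NTP line) were seeded 2,000 per well, rested 6 h at 37 C/5% CO2, then pin-dosed with compounds in DMSO for 18 h at 37 C; luciferase read by One-Glo luminescence after 30 min at room temperature.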

Experiment [15] is described as follows: qHTS assay to identify small molecule antagonists of the estrogen related receptor (ERR) signaling pathway from Tox21 library (AID 1224848). Further: nearly all actives have a fitted effect of over 50% in size. Further: potency means the concentration at half of the fitted maximal effect. An outline of the steps: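 Tox21 10K compounds in DMSO tested for ERR pathway antagonism in NTP's ERR cell line; 18 h, 37 C exposure; ONE-Glo luminescence.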
The nature of experiment [16]: qHTS assay to identify small molecule agonists of the estrogen related receptor (ERR) signaling pathway from Tox21 library (AID 1224849; calls by dose curve; further: nearly all actives have a fitted effect of over 15% in size). Particulars: ERR reporter cell line, ONE-Glo luciferase, 18 h. An outline of the steps: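 Cells carrying the ERR reporter were plated and allowed to settle for 6 h, exposed to library compounds for 18 h at 37 C, then lysed with ONE-Glo and luminescence measured.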

A short description of experiment [17]: qHTS RealTime-Glo MT Cell Viability Assay in HEK293 cells - 32 hour (AID 1224868). Further: nearly all actives have a fitted effect of over 50% in size. Further: potency means the concentration at half of the fitted maximal effect. An outline of the steps:
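Nonlytic real-time viability readout: viable cells convert prosubstrate to NanoLuc substrate, giving luminescence proportional to live cell number. HEK293, 600 cells/well, compound added after 5 h, continuous culture at 37 C.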

A short description of experiment [18]: qHTS assay to identify small molecule agonists of H2AX - cell viability counter screen (AID 1224847; calls by dose curve; further: nearly all actives have a fitted effect of over 30% in size; further: potency means the concentration at half of the fitted maximal effect). An outline of the steps:
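Read-out: CellTiter-Glo luminescence, 30 min RT. Cells: wild-type CHO-K1, 1000/well, 10% FBS, plated overnight at 37C. Treatment: 15 concentrations, 3 hr, 37C, 0.76% DMSO.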

The target of experiment [19] is Nuclear receptor subfamily 1 group I member 3 (Homo sapiens) (UniProt Q14994). Description: qHTS assay to identify small molecule antagonists of the constitutive androstane receptor (CAR) signaling pathway (AID 1224838).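 Further: HepG2 cells stably expressing hCAR with CYP2B6 luciferase reporter stimulated by CITCO; nearly all actives have a fitted effect of over 40% in size.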 Further: potency means the concentration at half of the fitted maximal effect. An outline of the steps:
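Antagonist mode used CITCO at a final 50 nM to activate CAR in human hepatoma HepG2 cells carrying stable hCAR and a 2.2 kb CYP2B6 promoter-luciferase construct. Compounds were tested at 15 concentrations over 24 h, with luminescence as the end point.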

“And” between values parts separate entries of the source, which are not always exact repeats. Equal values may be shown once. Results filed as inconclusive are left out. The source holds several records for some structures; these can differ, active in one and inactive in another. The source made the active and inactive calls. Unless noted, the call rests on the fitted dose curve; in most records, active means well fitted curve in the direction sought with a large enough effect in the repeat runs; inconclusive means weak or mixed curves; inactive means no such curve, though single readings can be large; an effect the other way counts as inactive or inconclusive.
On the % scale 0 is the no-effect control and ±100 the full control effect.

Chain of Thyrotropin receptor (Homo sapiens) (P16473 whole entry, looked up): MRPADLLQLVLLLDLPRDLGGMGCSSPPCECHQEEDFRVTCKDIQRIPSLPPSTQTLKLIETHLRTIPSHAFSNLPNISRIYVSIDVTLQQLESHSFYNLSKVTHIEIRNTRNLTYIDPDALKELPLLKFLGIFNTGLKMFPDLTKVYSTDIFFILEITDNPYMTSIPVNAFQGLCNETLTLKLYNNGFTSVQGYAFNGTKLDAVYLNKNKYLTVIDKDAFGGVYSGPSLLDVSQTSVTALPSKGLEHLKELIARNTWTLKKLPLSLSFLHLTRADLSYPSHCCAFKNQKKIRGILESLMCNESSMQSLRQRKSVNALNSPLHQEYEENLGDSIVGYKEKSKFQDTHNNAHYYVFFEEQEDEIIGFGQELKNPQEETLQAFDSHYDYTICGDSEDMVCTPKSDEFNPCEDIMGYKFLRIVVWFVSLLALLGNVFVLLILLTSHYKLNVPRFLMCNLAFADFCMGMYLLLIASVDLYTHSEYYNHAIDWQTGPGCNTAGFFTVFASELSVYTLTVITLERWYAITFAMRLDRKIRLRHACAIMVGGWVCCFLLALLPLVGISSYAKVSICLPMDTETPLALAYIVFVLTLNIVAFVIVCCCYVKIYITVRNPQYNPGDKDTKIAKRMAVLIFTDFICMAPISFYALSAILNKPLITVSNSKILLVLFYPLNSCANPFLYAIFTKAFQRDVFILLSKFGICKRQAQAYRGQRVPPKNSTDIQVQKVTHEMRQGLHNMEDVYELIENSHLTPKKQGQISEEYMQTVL
Chain of Nuclear receptor subfamily 1 group I member 3 (Homo sapiens) (Q14994 whole entry, looked up): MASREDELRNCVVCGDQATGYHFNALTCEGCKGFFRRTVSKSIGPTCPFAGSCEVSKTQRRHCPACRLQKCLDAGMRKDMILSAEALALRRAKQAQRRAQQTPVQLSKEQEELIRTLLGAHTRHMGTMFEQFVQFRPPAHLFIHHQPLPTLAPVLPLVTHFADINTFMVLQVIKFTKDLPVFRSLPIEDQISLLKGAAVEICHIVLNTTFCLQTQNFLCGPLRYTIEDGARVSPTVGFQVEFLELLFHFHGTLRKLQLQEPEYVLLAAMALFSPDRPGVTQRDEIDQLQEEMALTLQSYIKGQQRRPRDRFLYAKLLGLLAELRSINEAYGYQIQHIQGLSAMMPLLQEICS
Chain of Luciferin 4-monooxygenase (Photinus pyralis) (P08659 whole entry, looked up): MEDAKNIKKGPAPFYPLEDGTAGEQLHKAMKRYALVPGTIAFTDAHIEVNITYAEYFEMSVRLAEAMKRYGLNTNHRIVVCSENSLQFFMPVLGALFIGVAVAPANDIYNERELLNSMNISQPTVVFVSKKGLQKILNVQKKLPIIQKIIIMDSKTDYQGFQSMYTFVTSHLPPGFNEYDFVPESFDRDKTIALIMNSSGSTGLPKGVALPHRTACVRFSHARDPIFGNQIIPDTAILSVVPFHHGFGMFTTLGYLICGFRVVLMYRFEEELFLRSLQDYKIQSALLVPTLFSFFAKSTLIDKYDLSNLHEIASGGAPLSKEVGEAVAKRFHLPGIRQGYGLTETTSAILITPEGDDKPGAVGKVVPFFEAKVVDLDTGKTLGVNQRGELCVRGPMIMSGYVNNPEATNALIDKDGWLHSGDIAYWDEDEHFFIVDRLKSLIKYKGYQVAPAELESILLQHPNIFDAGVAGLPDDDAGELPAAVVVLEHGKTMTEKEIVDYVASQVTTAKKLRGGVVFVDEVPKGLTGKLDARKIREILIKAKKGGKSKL

For the compound `CC(=O)Nc1ccc(C(=O)O)cc1`, the Potency entry in experiment [1], in experiment [2], in experiment [3], in [4], in experiment [5] and in experiment [6] was “inactive” each time. In addition, the Potency result in [7], in [8], in experiment [9], in experiment [11] and in experiment [12] was “inactive” in each case. The compound was called inactive in experiment [10].

With `CCOC(=O)[C@H](CCc1ccccc1)N[C@@H](C)C(=O)N1Cc2ccccc2C[C@H]1C(=O)O`, the Potency entry in [1], in experiment [2], in experiment [3], in experiment [4], in experiment [5] and in [6] was “inactive” each time. Also, the Potency entry in experiment [13], in experiment [14], in experiment [8], in experiment [9], in [15] and in [11] was “inactive” in each case. Further, the Potency result in experiment [17] and in [12] was “inactive” throughout. Moreover, in experiment [10], the compound was called inactive. Moreover, the activity change, positive = activation is -3.47% (inactive) in experiment [16] (at 42.5 µM (top of the series)) and -6.49% (inactive) in experiment [16] (at 92.4 µM (top of the series)).

In the case of `CCCCCCC(C)(C)S`, the Potency entry in experiment [1], in [2], in [3], in experiment [4], in experiment [5] and in experiment [6] was “inactive” in each case. For the same compound, the Potency entry in experiment [7], in [8], in [9], in experiment [11], in [17] and in [12] was “inactive” each time. The result in experiment [10] was inactive.

For the compound `CCCCCCCCCC(=O)O`, the Potency result in [1], in experiment [3], in [4], in experiment [6], in experiment [13] and in experiment [14] was “inactive” in each case. Further, the Potency result in experiment [7], in experiment [8], in [9], in experiment [15], in experiment [11] and in experiment [17] was “inactive” in each case. Besides, the Potency result in experiment [12] was “inactive”. In addition, the compound was called inactive in [10]. In addition, the activity change, positive = activation in experiment [16] (at 92.4 µM (top of the series)) is -1.8% (inactive) and -5.57% (inactive).

As for `Oc1c(Cl)cc(Cl)c(Cl)c1Cl`, the Potency entry in experiment [1], in experiment [2], in [3], in experiment [4], in experiment [6] and in [14] was “inactive” in each case. The Potency result in experiment [7], in experiment [8], in [11] and in experiment [12] was “inactive” in each case. The Potency in experiment [13] is 59.8 µM (active) and 54.5 µM (active); in experiment [18], 111 µM (active); in experiment [15] it was 53.3 µM (active) and 48.6 µM (active). Also, the result in experiment [10] was inactive. For the same compound, the activity change, positive = activation in experiment [16] (at 92.4 µM (top of the series)) was -46.5% (inactive) and -37.8% (inactive).

For the compound `COC(=O)Nc1nc2ccc(Sc3ccccc3)cc2[nH]1`, the Potency entry in experiment [1], in experiment [3], in experiment [4], in [6], in experiment [7] and in experiment [8] was “inactive” throughout. Besides, the Potency result in experiment [18], in experiment [11] and in experiment [12] was “inactive” each time. Further, the Potency in experiment [5] is 4.33 µM (active).

As for `COC(=O)c1ccc(C(=O)OC)cc1`, the Potency is 24.7 µM (active) and inactive in experiment [1]; 32.1 µM (active) and inactive in experiment [2]; 6.95 µM (active) and inactive in experiment [19]; 24.7 µM (active) and inactive in [6]; 4.96 µM (active) and inactive in experiment [8]; 39.4 µM (active) and inactive in [17]. The Potency entry in [5], in [7], in [9], in experiment [11] and in experiment [12] was “inactive” in each case. Moreover, the compound was classed as inactive in [10].
